Screening results deposited in PubChem by National Center for Advancing Translational Sciences (NCATS).
HT1080NT lethal: qHTS for induction of synthetic lethality in tumor cells producing 2HG: qHTS for the HT-1080-NT fibrosarcoma cell line | HT-1080-NT fibrosarcoma viability, CellTiter-Glo ATP luminescence, 48 h | Potency, µM (titrated, usually from 46.1 µM), actives largely listed as cytotoxic | 360,000 tested, 1.6% active | AID 686970, 2013;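 note: NT is the 2HG producing partner of a matched IDH1 knockdown line; nearly all actives have a fitted effect of over 55% in size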
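Toxicity toward the 2HG-producing NT line was scored as %Activity, normalised to DMSO and no-cell wells, from CellTiter-Glo luminescence after 48 hours' treatment.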
HT1080 IDH1KD tx: qHTS for induction of synthetic lethality in tumor cells producing 2HG: qHTS for the HT-1080-IDH1KD cell line; Potency, µM (top dose mostly 46.1 µM), usual class: cytotoxic; 360,000 tested, 2% active; HT-1080 IDH1 knockdown viability, ATP luminescence, 48 h; AID 686971, 2013
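Using the IDH1-knockdown HT-1080 line run in the same batch and compound series as the NT line, viability after 48 h at 37 °C was determined by CellTiter-Glo luminescence and expressed as % activity.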
DT40 TDP1 CPT: qHTS for Inhibitors of human tyrosyl-DNA phosphodiesterase 1 (TDP1): qHTS in cells in presence of CPT. Potency, µM (doses to about 46.2 µM), usual class: inhibitors. 420,000 tested, 12% active. chicken DT40 Tdp1-/-;hTDP1 cells + 20 nM CPT, ATP luminescence, 48 h. AID 686979, 2013; note: nearly all actives have a fitted effect of over 55% in size
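Chicken DT40 Tdp1-/- cells stably complemented with human TDP1 were seeded at 400 cells/well in medium containing 20 nM camptothecin, exposed to pin-transferred compounds, and grown at 37 °C for at least 48 hr. Viability was read as ATP luminescence.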
DT40 TDP1 no CPT: qHTS for Inhibitors of human tyrosyl-DNA phosphodiesterase 1 (TDP1): qHTS in cells in absence of CPT; 420,000 tested, 15% active; Potency, µM (highest dose often 46.2 µM), most hits filed as inhibitors; AID 686978, 2013; DT40 Tdp1-/- hTDP1 cells, no CPT, ATP luminescence, 48 h; note: nearly all actives have a fitted effect of over 55% in size
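Chicken DT40 Tdp1-/- cells complemented with human TDP1, screened without camptothecin (DMSO vehicle only), 400 cells/well. Compounds pin-transferred, cells incubated at 37 °C for at least 48 hr. Growth read as ATP-dependent luminescence (CellTiter-Glo, 30 min at RT).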
IL-1B inflam inh: qHTS for Inhibitors of Inflammasome Signaling: IL-1-beta AlphaLISA Primary Screen | THP-1 LPS/ATP IL-1B secretion, AlphaLISA, 16 h; hits give low values | activity change, % at 57.5 µM | 360,000 tested, 4.7% active | AID 743279, 2014; in the data active = activity change below about -50%; inconclusive = mostly about -30% to -49%
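Secreted IL-1B measured by AlphaLISA bead assay after 16 h compound exposure of THP-1 cells; compounds (final up to 57.5 uM) added 1 h before LPS (250 ng/mL) and ATP (1.25 mM) stimulation; lower signal means less secretion.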
A number is an active result; n = inactive; u = inconclusive; x = no result given; [ ] = remark or other dose. Most compounds without a hit are left out; they make up all but 19% or so of the library. Unless noted, calls come from the whole dose curve; as a rule, active = well fitted curve in the direction sought with a large enough effect; inconclusive = small, poorly fitted or top-dose-only effect, or another doubt; inactive = no such curve, though single readings can be large; an effect the other way counts as inactive or inconclusive.

SMILES | HT1080NT lethal | HT1080 IDH1KD tx | DT40 TDP1 CPT | DT40 TDP1 no CPT | IL-1B inflam inh
CCCn1c(N2CCN(Cc3ccc(Cl)cc3)CC2)nc2ccccc21 | n | n | u | 12µM | n
Cc1cc(-c2ccccc2)nc2cc(C(=O)OC(C)C)nn12 | n | n | n | n | n
COc1ccc(CNc2cccc3[nH]c(C(F)(F)F)nc23)cc1OC | n | n | u | 21µM | n
CC(=O)Nc1cccc(-c2ccnc3c2CC(C(=O)Nc2cccc(OC(F)(F)F)c2)O3)c1 (stereo unspecified) | u | u | u | 18µM | n
CCCCc1cc(=O)oc2cc(OCc3cc(OC)c(OC)c(OC)c3)c(Cl)cc12 | n | n | u | 15µM | n
C[C@@H]1O[C@@H](O[C@H]2[C@H](O[C@H]3C[C@]4(C)C(C[C@@H](O)C5C([C@]6(C)CC[C@@H](C(C)(C)O)O6)CC[C@]54C)[C@@]4(C)CC[C@H](O)C(C)(C)C34)O[C@H](CO)[C@@H](O)[C@@H]2O)[C@H](O)[C@H](O)[C@H]1O (stereo partly specified) | n | n | n | n | n
CCN(CC)S(=O)(=O)c1ccc(-c2nnc(SCC(=O)c3ccc(OC)cc3)o2)cc1 | n | n | n | n | n
Cc1ccc(C)c(N/C(N)=N/c2nc(C)cc(C)n2)c1 | n | n | 21µM | 13µM | -111
COCc1ccc(CN2CCCC(C(=O)Nc3ccc(-c4cccc(OC)c4)cc3)C2)o1 (stereo unspecified) | u | u | u | 14.6µM | n
Cc1c2cnn(CC(=O)Nc3c(F)c(F)cc(F)c3F)c(=O)c2c(C)n1Cc1ccccc1F | n | n | n | n | n
COCCN(C(=O)c1cc(OC)c(OC)c(OC)c1)c1c(N)n(Cc2ccccc2)c(=O)[nH]c1=O | n | n | n | n | n
COc1cc(OC)cc(C(=O)N2CCCC(c3nc(-c4ccc(C)o4)no3)C2)c1 (stereo unspecified) | n | n | n | u | n
NC(=O)CSc1nc2ccccc2n1Cc1ccccc1 | n | n | n | n | n
OC(CNCc1ccccc1F)COc1cccc2ccccc12 (stereo unspecified) | u | 15µM | u | u | -70
O=C(CCS(=O)(=O)c1ccc(Cl)cc1)Nc1ccc(N2CCOCC2)cc1 | n | n | 21µM | 15µM | n
CCc1ccc(OCCCCCn2ccnc2)cc1 | n | n | u | 18µM | n
COc1ccc(C2=Nc3ccccc3NC(=O)C2N(CCc2cc(OC)cc(OC)c2)C(C)=O)cc1 (stereo unspecified) | n | n | 23µM | u | u
C/C(CCc1ccccc1)=N\NC(=S)NCCc1ccccc1 | n | n | u | 13µM | n
O=C(NCCc1ccccc1)C1CC(=O)N(C2CCCC2)C1 (stereo unspecified) | n | n | n | n | n
CN(C)CCCn1c2c3ccccc3ccc2c2oc(=O)c3ccccc3c21 | n | n | 2.6µM | 4.6µM | -100
CCOc1ccc(S(=O)(=O)c2c(C(=O)c3ccc(C)c(C)c3)cnc3ccccc23)cc1 | x | x | 16.4µM | 14.6µM | x
CCOC(=O)c1c(Cc2cccc(Cl)c2)c[nH]c1C | n | n | n | n | n
CCOc1ccccc1OCc1nn2c(COc3ccccc3)nnc2s1 | n | n | 16µM | 13µM | n
Cc1nc(-c2ccc(S(=O)(=O)Nc3ccccc3C)cc2)co1 | n | u | u | n | n
CC(=O)N1CCOC12CCN(Cc1ccccc1)CC2 | n | n | n | n | n
SMILES | HT1080NT lethal | HT1080 IDH1KD tx | DT40 TDP1 CPT | DT40 TDP1 no CPT | IL-1B inflam inh
CCOc1ccc(-n2c(SCC(=O)Nc3cc(C)on3)nc3c([nH]c4ccccc43)c2=O)cc1 | n | n | u | n | n
O=C(Nc1cccc(C(F)(F)F)c1)c1cccc2c(-c3cccnc3)coc12 | n | n | u | u | u
C#CCOCCOCCOCCNc1nc(N2CCN(C(=O)CCCCCCCCCCNC(=O)[C@@H](CCC(=O)O)n3cc(CCCCCN)nn3)CC2)nc(N2CCN(C(=O)CCCCCCCCCCNC(=O)[C@H](CO)n3cc(CCCCCN)nn3)CC2)n1 | n | n | n | n | u
CCOC(=O)c1ccc(COC(=O)CNS(=O)(=O)c2ccccc2)cc1 | n | n | n | n | n
O=c1c(Cc2ccc(F)cc2)c(O)ccn1CCCN1CCOCC1 | n | n | n | n | n
CCCCCCCCCCCCCCCCOCC(CO)OC (stereo unspecified) | x | x | n[4.12 µM] | n[4.12 µM] | x
CCOc1ccc(NC(=O)CN2CCN(c3ccc(F)cc3)CC2)cc1S(=O)(=O)N1CCCC1 | n | n | u | u | u
CCOc1cc(/C=N/Nc2nc3ccccc3[nH]2)cc(Br)c1OCC(=O)N(C)C | u | u | 10.3µM | 13µM | -92.4
Cc1ncc2c(c1CNC(=O)c1ccc3c(c1)OCO3)CCN(C(=O)c1noc3c1CCCC3)C2 | x | x | n[9.04 µM] | n | x
Cc1ccc(S(=O)(=O)Oc2ccc(N3C(=O)C4C5CCC(C5)C4C3=O)cc2)cc1 (stereo unspecified) | n | n | 4.1µM | 23µM | n
COc1cccc(CNC(=O)C(Cc2ccccc2)n2cccc2)c1 (stereo unspecified) | n | n | u | u | u
CCOC(=O)N1CCN(C(=O)c2cc3c(-c4cccc(OC)c4)nn(C)c3s2)CC1 | n | n | u | 23µM | -67
CSc1nsc(SC)c1NC(=O)OCC1CCCO1 (stereo unspecified) | n | n | n | n | n
O=C(CCl)N1CCN(S(=O)(=O)c2ccc3ccccc3c2)CC1 | u | u | 3.26µM | 5.8µM | -99.5
O=C(CSc1cccc[n+]1[O-])c1cc(Cl)ccc1Cl | n | 2.31µM | 0.0103µM | 0.291µM | n
FC(F)(F)c1cc(CO[C@@H]2CCCN[C@@H]2c2ccccc2)cc(C(F)(F)F)c1 | u | 23.1µM | u | 13µM | u
O=C(Nc1ccccc1)C1Cc2c(-c3ccc4c(c3)OCO4)ccnc2O1 (stereo unspecified) | n | n | u | u | u
CCOC(=O)N1CCC2(CC1)C(C#N)=C(N)Oc1n[nH]c(CSc3ccc(C)cc3)c12 | u | u | 7.3µM | u | n
COC(=O)C1=CN(c2ccc(N3CCOCC3)cc2)C(N)=C(C#N)C1c1cccc(OC)c1OC (stereo unspecified) | n | n | n | u | n
Cc1nc2scc(-c3ccc(Cl)cc3)c2c(=O)n1N | n | n | n | u | n
COCCn1c(=O)c(-c2ccc(Cl)cc2)nc2cnc(N3CCNCC3)nc21 | x | x | 6.5µM | 12µM | x
Clc1ccc(CN2C3=NCCCN3c3ccccc32)c(Cl)c1 | u | u | u | u | -73
O=C(Nc1cccc(NC(=O)c2ccc(-c3ccc(Br)cc3)o2)c1)c1ccco1 | n | u | u | 13µM | n
Cc1ccc(S(=O)(=O)N2CCN(c3nc(-c4ccc(C)s4)nc4ccccc34)CC2)cc1 | n | n | n | u | x
Cc1ccc(NC(=O)CN2C(=O)NC(Cc3c[nH]c4ccccc34)C2=O)cc1 (stereo unspecified) | n | n | n | n | n
O=C(CCc1nnc2n(Cc3ccccc3Cl)c(=O)c3ccccc3n12)Nc1ccc(F)cc1 | x | x | 5.8µM | 5.2µM | x
